The record followed here is PubChem BioAssay.

Values joined by “and” are separate entries in the source; they are usually repeats but may differ in a detail not shown here. Identical values can stand only once. Where a structure was tested more than once in an assay, its records may differ in their call. Active and inactive are the calls of the source.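 Rule for the calls, unless noted: active = inhibition at or above 50% relative to wild type and mutant plate controls; inactive = inhibition below 50%.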

A short description of assay [1]: inhibitors of TNFa-induced NFkB p65 translocation, primary screen, imaging, HUVEC, MLSMR starter and 10KST1 sets (AID 438;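 active = inhibition above 20% together with a positive visual image hit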;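 note: compound added about 3h40 before a 20 min TNFalpha stimulation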;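 for inhibition: signal is the nuclear over cytoplasmic p65 intensity ratio per well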). The note with it: HUVEC TNFa-induced p65 nuclear translocation; cell count: measured here: nuclei count (cytotoxicity indicator), at 2.08 µM; inhibition: at 2 µM, stronger effect = higher value, 0% TNFa-plus-vehicle, 100% no-TNFa wells.
A short description of assay [2]: inhibitors of mutant huntingtin aggregation, primary screen, imaging, exon1htt(103Q)mCFP cells, high-content imaging (AID 483;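 active = visual image review flags a hit and inhibition of aggregation exceeds 20%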;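 note: compound exposure lasted 3 days before fixation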;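 for nuclei count: percent of the per-plate median nuclei count of sample wells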). The settings on record: exon1htt(103Q)mCFP cell line, aggregate imaging, at 2 µM; inhibition of aggregation: stronger effect = higher value; nuclei count: measured here: cell count, toxicity.
Assay [3] in a line: inhibitors of E-selectin induction by TNFa, primary screen, imaging, HUVEC, immunofluorescence, MLSMR starter and 10KST1 sets (AID 487;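 active = visually confirmed hit in the image check and inhibition above 20%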;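 for inhibition: signal is fraction of cell area covered by stained E-selectin grains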;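 for nuclei count: 100% = median nuclei count of all wells on the same plate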). The note with it: HUVEC TNFalpha-induced E-selectin immunofluorescence imaging, at 2 µM; inhibition: stronger effect = higher value; nuclei count: measured here: cell number, toxicity.
A short description of assay [4]: DUSP6 inhibitors restoring Erk phosphorylation by chemical complementation, primary imaging in DUSP6-transfected HeLa (AID 609;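 active = compounds giving at least 50% inhibition in the cell-based MKP-3 phosphatase rescue imaging test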;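 for inhibition: phospho-Erk level distribution per well compared with pooled transfected vehicle control wells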). The settings on record: HeLa MKP-3 transfected, phospho-Erk imaging KS statistic, at 10 µM, cells stimulated with TPA for 15 min.
For assay [5], the target named is Dual specificity protein phosphatase 6 (Homo sapiens) (UniProt Q16828). The assay is described as above. The note with it: HeLa MKP-3 transfected, phospho-Erk imaging KS statistic; at 10 µM; stronger effect = higher value; cells stimulated with TPA for 15 min.
Assay [6] addresses Voltage-gated potassium channel subunit beta-2 (Rattus norvegicus) (UniProt P62483). The assay can be described thus: KvBeta enzyme negative modulators, primary screen, biochemical, NADPH fluorescence (AID 622;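 active = fluorescence slope higher than the sample average by over 3 SD, cut at about -0.22 in these data, passing the limit was not always enough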;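 note: slope of raw intensity against log time taken from 70 to 1610 s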). The note with it: recombinant KvBeta, 4-cyanobenzaldehyde reduction, at 10 µM, stronger effect = higher value.
The target is the same in assay [7]. Description: KvBeta positive modulators, primary screen, biochemical, NADPH fluorescence (AID 623;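 active = NADPH fluorescence slope more negative than the mean of all samples by about 3 SD, 99.7% confidence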;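 note: fluorescence intensity change per second fitted from 20 to 320 s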). The note with it: Recombinant KvBeta, NADPH fluorescence decrease slope, 10 min; at 10 µM; stronger effect = lower value.
The target in assay [8] is Alpha-2C adrenergic receptor (Homo sapiens) (UniProt P18825). The assay can be described thus: modulators of alpha2C/GIRK thallium flux, primary screen, cell-based, HEK293 alpha2C/GIRK1/2 (AID 624;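 active = fluorescence slope after compound addition differing from the mean of all screened samples at 99.7% confidence, in either direction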;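 note: slope of fluorescence ratio to pre-addition baseline per second over 15 to 24 s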). The note with it: thallium flux BTC fluorescence, at 10 µM, actives lie on both sides.
Assay [9] is described as follows: inhibitors of larval lipid processing in zebrafish, primary screen, whole organism, PED6 fluorescence, gall bladder and intestine (AID 686;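 active = a full or partial loss of lipid-probe fluorescence in the fish gall bladder, intestine or both, judged by eye; inactive = no fluorescence loss, or compound toxic to the fish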;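 note: larvae 5 to 7 days old with five fish per well; signal comes from phospholipase A2 cleavage of quenched PED6 carried via bile; overnight exposure to compound and PED6 before scoring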). The note with it: Zebrafish larvae PED6 lipid processing, fluorescence scoring; screened at 20 µM (by protocol).
Assay [10] is described as follows: inhibitors of Chlamydomonas gravitaxis, primary screen, whole organism, Chlamydomonas reinhardtii, WT vs cilia-less mutant, absorbance, 96-well (AID 463189).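 Note: 0% = wild type cc124 cells in DMSO and 100% = ciliumless bld1 mutant cells.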 The settings on record: OD600 absorbance, 2 days, at 10 µM, stronger effect = higher value.
The nature of assay [11]: inhibitors of Sendai virus-induced IRF3 signaling, primary screen, TLR/RLR signaling modifier project, cell-based, Sendai virus stimulus, luciferase, 10K MLSCN set (AID 602276;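 active = inhibition at or above 50% at 10 µM; inactive = inhibition below 50%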;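 note: firefly luciferase from ISG56 promoter only with Renilla not read in this screen; 0% = Sendai virus plus DMSO and 100% = medium plus DMSO without virus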). The settings on record: HEK293 RL24 IRF3 luciferase reporter, at 10 µM, stronger effect = higher value. On the technique in general: Reporter assays use an easily measured gene product as a stand-in for the process of interest.

The nature of assay [12]: inhibitors of poly I:C-induced TLR3 signaling, primary screen, cell-based, poly I:C stimulus, luciferase, 10K MLSCN set (AID 602277;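 active = inhibition of the reporter signal at or above 50%; inactive = inhibition below 50%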). The settings on record: HEK293-TLR3 RL24 IRF3 luciferase reporter, at 10 µM, stronger effect = higher value.
Where [13] appears, read: measured here: cell density z-score.
Setting [14] is: measured here: nuclear c-Myc green intensity z-score.
Setting [15] is: measured here: nuclear pErk red intensity z-score, stronger effect = higher value.

Voltage-gated potassium channel subunit beta-2 (Rattus norvegicus), sequence (P62483 whole entry, looked up): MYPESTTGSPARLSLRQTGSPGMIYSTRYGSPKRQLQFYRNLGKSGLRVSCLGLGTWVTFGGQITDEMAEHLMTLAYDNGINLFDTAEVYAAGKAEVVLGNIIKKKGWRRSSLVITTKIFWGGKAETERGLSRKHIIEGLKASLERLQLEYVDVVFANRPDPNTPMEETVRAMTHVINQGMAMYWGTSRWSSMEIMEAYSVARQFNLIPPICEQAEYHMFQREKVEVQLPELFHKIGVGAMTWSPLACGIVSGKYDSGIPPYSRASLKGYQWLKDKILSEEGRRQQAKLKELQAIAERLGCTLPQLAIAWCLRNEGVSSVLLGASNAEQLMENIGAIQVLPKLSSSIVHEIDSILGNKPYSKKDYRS
Dual specificity protein phosphatase 6 (Homo sapiens), sequence (Q16828 whole entry, looked up): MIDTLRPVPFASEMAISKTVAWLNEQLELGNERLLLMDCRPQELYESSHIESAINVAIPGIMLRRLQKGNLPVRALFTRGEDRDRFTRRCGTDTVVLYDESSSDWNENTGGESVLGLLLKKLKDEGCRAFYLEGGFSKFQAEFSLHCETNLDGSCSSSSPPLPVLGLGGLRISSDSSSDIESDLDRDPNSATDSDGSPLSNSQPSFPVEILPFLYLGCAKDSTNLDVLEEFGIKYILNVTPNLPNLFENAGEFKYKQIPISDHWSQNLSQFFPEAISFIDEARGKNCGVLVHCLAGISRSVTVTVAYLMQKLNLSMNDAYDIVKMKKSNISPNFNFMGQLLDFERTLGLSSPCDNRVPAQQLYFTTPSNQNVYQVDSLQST
Alpha-2C adrenergic receptor (Homo sapiens), sequence (P18825 whole entry, looked up): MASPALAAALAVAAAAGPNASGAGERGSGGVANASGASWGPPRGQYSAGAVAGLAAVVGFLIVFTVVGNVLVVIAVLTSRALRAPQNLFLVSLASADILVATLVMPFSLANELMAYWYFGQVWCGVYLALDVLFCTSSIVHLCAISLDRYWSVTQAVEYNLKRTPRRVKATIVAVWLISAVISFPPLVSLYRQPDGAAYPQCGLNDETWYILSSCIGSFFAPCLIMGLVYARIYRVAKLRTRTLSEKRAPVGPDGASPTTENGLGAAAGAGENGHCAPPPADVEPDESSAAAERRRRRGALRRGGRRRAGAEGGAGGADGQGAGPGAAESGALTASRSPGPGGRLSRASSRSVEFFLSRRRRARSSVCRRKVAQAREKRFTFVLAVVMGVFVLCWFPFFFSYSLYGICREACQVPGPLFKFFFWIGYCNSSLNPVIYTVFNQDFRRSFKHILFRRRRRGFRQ

As usually defined, the inhibition is the drop in the measured response relative to a control, in per cent. As for `COC(=O)c1cc(S(=O)(=O)N2CCOCC2)c(N2CCOCC2)cc1N1CCOCC1`, the cell count in assay [1] stood at 427. Further, the inhibition in assay [1] is -5.9% (inactive); in [3], -21.7% (inactive); in assay [5] it was -1.75% (inactive); in assay [10], 23.9% (inactive); in [11] it was 4.03% (inactive); in [12], 11% (inactive). Also, in assay [2], the inhibition of aggregation is 5% (inactive). Further, the nuclei count in assay [2] was determined as 118%; in assay [3], 129%. Moreover, the z-score was -1.77 in assay [4] (setting [13]), -0.115 in [4] (setting [14]) and 0.265 in assay [4] (setting [15]). For the same compound, in [6], the fluorescence slope is -0.409 (inactive). Moreover, the NADPH fluorescence slope in assay [7] was -0.000135 (inactive). The slope in assay [8] is 0.00461 (inactive). The call in [9] was inactive.

With `O=C(O)CC1SC(=Nc2cccc(C(F)(F)F)c2)NC1=O` (stereo not given), in assay [1], the cell count stood at 447. For the same compound, the inhibition in assay [1] was -2.2% (inactive); in [3], -42.6% (inactive); in assay [5], 3.42% (inactive); in assay [10], 34.2% (inactive); in [11], 19.6% (inactive); in assay [12], 19.9% (inactive). Also, the inhibition of aggregation in [2] was 3.4% (inactive). Besides, the nuclei count in assay [2] turned out to be 95.3%; in [3], 105%. Besides, the z-score was -0.141 in assay [4] (setting [13]), 1.56 in assay [4] (setting [14]) and 0.654 in [4] (setting [15]). Besides, in assay [6], the fluorescence slope was -0.448 (inactive). Further, in assay [7], the NADPH fluorescence slope was 1.4e-05 (inactive). Moreover, the slope in [8] is 0.0048 (inactive). Moreover, the compound was called inactive in assay [9].

With `C[C@]12CC[C@@H]3c4ccc(OS(=O)(=O)O)cc4CC[C@H]3[C@@H]1CCC2=O`, the cell count in assay [1] stood at 725. Moreover, the inhibition in assay [1] is -2.6% (inactive); in assay [3] it was -120% (inactive); in assay [5], 1.48% (inactive); in assay [10], 2.37% (inactive); in assay [11] it was 11.2% (inactive); in assay [12] it was 25.7% (inactive). Moreover, the inhibition of aggregation in assay [2] was 1.7% (inactive). The nuclei count in [2] came out at 98.9%; in assay [3] it was 121%. The z-score in assay [4] (setting [13]) was 1.77; in assay [4] (setting [14]) it was -0.742; in assay [4] (setting [15]) it was -1.13. The fluorescence slope in [6] is -0.507 (inactive). For the same compound, in assay [7], the NADPH fluorescence slope is -4.6e-05 (inactive). Besides, the slope in [8] was 0.00404 (inactive). In assay [9], the call was inactive.

`CC1=C(C)C(=O)C(CCCCC#CCCCC#CCO)=C(C)C1=O`: the cell count in assay [1] amounted to 531. Moreover, the inhibition in assay [1] is 4.4% (inactive); in assay [3], -112% (inactive); in [5] it was 19.2% (inactive); in assay [10], -6.32% (inactive) and 57.1% (active); in assay [11], 14.4% (inactive); in assay [12], 32.8% (inactive). In addition, the inhibition of aggregation in assay [2] is 9.6% (inactive). Besides, the figures for the nuclei count in assay [2] and in [3] were 95.5% and 108%, respectively. For the same compound, the z-score was 0.752 in assay [4] (setting [13]), -0.729 in assay [4] (setting [14]) and -1.42 in assay [4] (setting [15]). Also, the fluorescence slope in assay [6] is -0.452 (inactive). Further, in assay [7], the NADPH fluorescence slope was -2.1e-05 (inactive). Further, the slope in assay [8] was 0.00343 (inactive). Further, the result in assay [9] was inactive.

For the compound `CCN(CC)CCOC(=O)C1(C2CCCCC2)CCCCC1`, the cell count in assay [1] is 520. For the same compound, the inhibition was -11.3% (inactive) in [1]; -57.3% (inactive) in [3]; -6.41% (inactive) in assay [5]; -2.13% (inactive) and -31% (inactive) in assay [10]; 10.2% (inactive) in assay [11]; 38.4% (inactive) in assay [12]. Besides, the inhibition of aggregation in assay [2] was 17.1% (inactive). For the same compound, the results for the nuclei count in [2] and in [3] were 96% and 118%, respectively. Moreover, the values for the z-score in assay [4] (setting [13]), in assay [4] (setting [14]) and in assay [4] (setting [15]) were -0.235, -0.682 and 1.64, respectively. Further, the fluorescence slope in assay [6] was -0.494 (inactive). In addition, the NADPH fluorescence slope in assay [7] is -5.1e-05 (inactive). In addition, the slope in assay [8] was 0.00415 (inactive). Besides, the outcome in [9] was inactive.
